Results on eight molecules are retold here after PubChem BioAssay (Tox21).

Values without a mark were called inactive. Results filed as inconclusive are left out. Active and inactive are the calls of the source. Unless noted, calls follow the shape of the dose curve; as a rule, active = well fitted curve in the direction sought with a large enough effect in the repeat runs; inconclusive = weak or mixed curves; inactive = no such curve, though single readings can be large; an effect the other way counts as inactive or inconclusive.

The nature of assay [1]: qHTS assay to identify small molecule agonists of the TGF-beta/Smad signaling pathway - cell viability counter screen (AID 1346829). Also: top concentration of the series differs between compounds; nearly all actives have a fitted effect of over 45% in size. In a few lines: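 In parallel with the Smad reporter read, viability of HEK 293T cells stably carrying SBE-bla is quantified by ATP luminescence following 5 hr compound treatment.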
Background: Quantitative high-throughput screening tests each substance at several concentrations.

The nature of assay [2]: qHTS assay to identify small molecule agonists of the TGF-beta/Smad signaling pathway (AID 1346859; active = well fitted activation curve with a large enough effect in the signal ratio in the repeat runs, not every such curve was filed as active; the % refers to the signal ratio; also: series mostly up to about 77 µM). In a few lines:
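Stable Smad binding element-beta-lactamase HEK 293T cells; 5 hr compound exposure at 37 C under 5% CO2; 2 hr room-temperature substrate step; fluorescence excited at 405 nm, collected at 460 nm and 530 nm.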

A short description of assay [3]: Human pregnane X receptor (PXR) small molecule agonists, qHTS cell viability counter screen (AID 1346977). Also: nearly all actives have a fitted effect of over 50% in size. In a few lines: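 Readout is CellTiter-Fluor fluorescence from PXR-Luc HepG2 cells. Plated cells rested 5hr, then were treated with compounds for 24hr at 37C and 5% CO2, with reagent present during the last hour.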
The nature of assay [4]: Caspase-3/7 induction in HepG2 cells by small molecules, qHTS assay (AID 1346978). Also: nearly all actives have a fitted effect of over 15% in size. In a few lines: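 Wild-type HepG2 cells, 2,000/well, settled 5 hr at 37 C and 5% CO2, then compound-treated for 17 hr; caspase-3/7 activity read by luminescent Caspase-Glo 3/7 after 30 min at room temperature.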
Assay [5] is described as follows: Caspase-3/7 induction in CHO-K1 cells by small molecules, qHTS cell viability counter screen (AID 1346979). Also: nearly all actives have a fitted effect of over 35% in size. In a few lines: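 To flag cytotoxic compounds, treated CHO-K1 wild-type cells were given CellTiter-Fluor at 16hr and read fluorescently after 1hr at 37C; the caspase-3/7 luminescence was measured in these same wells.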
The nature of assay [6]: Caspase-3/7 induction in CHO-K1 cells by small molecules, qHTS assay (AID 1346980). Also: nearly all actives have a fitted effect of over 15% in size. In a few lines:
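Wild-type CHO-K1 cells exposed to compounds for 17hr at 37 C, 5% CO2. Caspase-3/7 activity then measured by Caspase-Glo 3/7 luminescence after 30min at room temperature.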

Assay [7] concerns the target Cytochrome P450 2D6 (Homo sapiens) (UniProt P10635). The experiment in a line: Cytochrome P450 Family 2 Subfamily D Member 6 (CYP2D6) small molecule antagonists: luciferase reporter qHTS assay (AID 1671196). Also: nearly all actives have a fitted effect of over 50% in size. Also: potency is read from the fitted curve at half-maximal effect. In a few lines: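 P450-Glo format: CYP2D6 converts a proluciferin substrate to luciferin in an NADPH-driven reaction lasting 1 h at room temperature. Light output, proportional to CYP2D6 activity, reflects interference by test chemicals.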
In general terms: In a reporter assay the amount or activity of a reporter protein is the signal.

In assay [8] the target is Cytochrome P450 2C19 (Homo sapiens) (UniProt P33261). The experiment in a line: Cytochrome P450 Family 2 Subfamily C Member 19 (CYP2C19) small molecule antagonists: luciferase reporter qHTS assay (AID 1671197). Also: nearly all actives have a fitted effect of over 65% in size. Also: potency is read from the fitted curve at half-maximal effect. In a few lines:
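Compounds were tested on CYP2C19 activity via proluciferin conversion to luciferin. The 37C, 1 h reaction followed NADPH addition; detection reagent stopped it.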

Assay [9] deals with Cytochrome P450 2C9 (Homo sapiens) (UniProt P11712). The experiment in a line: Cytochrome P450 Family 2 Subfamily C Member 9 (CYP2C9) small molecule antagonists: luciferase reporter qHTS assay (AID 1671198). Also: nearly all actives have a fitted effect of over 50% in size. Also: potency is read from the fitted curve at half-maximal effect. In a few lines:
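P450-Glo proluciferin substrate with CYP2C9 enzyme; 10 min RT preincubation, then NADPH regeneration 1 h at 37C; luciferin detection reagent 20 min RT, luminescence in relative luminescence units.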

Assay [10] concerns the target Cytochrome P450 1A2 (Homo sapiens) (UniProt P05177). The experiment in a line: Cytochrome P450 Family 1 Subfamily A Member 2 (CYP1A2) small molecule antagonists: luciferase reporter qHTS assay (AID 1671199). Also: nearly all actives have a fitted effect of over 50% in size. Also: potency is read from the fitted curve at half-maximal effect. In a few lines:
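Inhibition of CYP1A2 conversion of proluciferin to luciferin, detected by luminescence. Reaction run 1 h at room temperature with NADPH regeneration after brief compound preincubation.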

The target of assay [11] is Voltage-gated inwardly rectifying potassium channel KCNH2 (Homo sapiens) (UniProt Q12809). The experiment in a line: Human Ether-a-go-go-Related Gene (hERG) channel small molecule antagonists: fluorescence cell-based qHTS assay (AID 1671200). In a few lines: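 Measured: Tl+ flux via fluorescence (480/540 nm) in hERG-expressing U2OS cells after 1 h dye loading at room temperature.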
Voltage-gated inwardly rectifying potassium channel KCNH2 (Homo sapiens), sequence (Q12809 whole entry, looked up): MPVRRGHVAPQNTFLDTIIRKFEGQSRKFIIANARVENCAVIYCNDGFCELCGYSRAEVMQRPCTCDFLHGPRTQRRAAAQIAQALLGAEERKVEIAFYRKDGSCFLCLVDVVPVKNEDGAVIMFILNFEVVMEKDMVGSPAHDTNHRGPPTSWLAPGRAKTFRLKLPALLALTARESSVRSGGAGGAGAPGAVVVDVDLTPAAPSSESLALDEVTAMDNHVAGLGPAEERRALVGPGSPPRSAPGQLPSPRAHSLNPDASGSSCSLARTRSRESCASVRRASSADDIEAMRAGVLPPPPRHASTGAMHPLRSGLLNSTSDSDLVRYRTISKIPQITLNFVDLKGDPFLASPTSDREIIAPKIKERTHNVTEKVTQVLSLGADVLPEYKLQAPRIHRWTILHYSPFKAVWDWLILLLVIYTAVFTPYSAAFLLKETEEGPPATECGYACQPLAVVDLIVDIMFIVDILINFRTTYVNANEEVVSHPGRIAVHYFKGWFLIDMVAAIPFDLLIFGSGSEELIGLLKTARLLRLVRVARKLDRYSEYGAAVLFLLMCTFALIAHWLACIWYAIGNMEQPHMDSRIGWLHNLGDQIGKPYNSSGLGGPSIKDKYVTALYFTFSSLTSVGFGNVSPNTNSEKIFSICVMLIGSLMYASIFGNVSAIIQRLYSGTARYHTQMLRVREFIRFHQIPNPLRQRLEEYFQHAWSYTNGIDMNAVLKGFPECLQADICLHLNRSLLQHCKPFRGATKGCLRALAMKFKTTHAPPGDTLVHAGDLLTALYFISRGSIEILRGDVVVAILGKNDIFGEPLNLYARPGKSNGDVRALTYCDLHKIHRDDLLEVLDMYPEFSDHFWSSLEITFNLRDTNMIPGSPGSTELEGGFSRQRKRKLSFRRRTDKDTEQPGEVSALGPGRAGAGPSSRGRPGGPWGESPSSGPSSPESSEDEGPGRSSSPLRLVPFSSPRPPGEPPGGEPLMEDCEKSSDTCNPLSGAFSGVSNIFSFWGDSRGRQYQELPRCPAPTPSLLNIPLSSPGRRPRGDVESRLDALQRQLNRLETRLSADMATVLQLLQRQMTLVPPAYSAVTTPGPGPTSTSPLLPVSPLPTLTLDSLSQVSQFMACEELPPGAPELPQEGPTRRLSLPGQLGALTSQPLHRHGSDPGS

The target of assay [12] is Cytochrome P450 3A4 (Homo sapiens) (UniProt P08684). The experiment in a line: Cytochrome P450 Family 3 Subfamily A Member 4 (CYP3A4) small molecule antagonists: luciferase reporter qHTS assay (AID 1671201). In a few lines: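 Setup: enzyme-substrate mix, compound pin transfer, 10 min RT. Reaction: NADPH regeneration solution, 1 h RT. Readout: detection reagent stops turnover, luminescence measured after 20 min, expressed in relative luminescence units.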
Cytochrome P450 3A4 (Homo sapiens), sequence (P08684 whole entry, looked up): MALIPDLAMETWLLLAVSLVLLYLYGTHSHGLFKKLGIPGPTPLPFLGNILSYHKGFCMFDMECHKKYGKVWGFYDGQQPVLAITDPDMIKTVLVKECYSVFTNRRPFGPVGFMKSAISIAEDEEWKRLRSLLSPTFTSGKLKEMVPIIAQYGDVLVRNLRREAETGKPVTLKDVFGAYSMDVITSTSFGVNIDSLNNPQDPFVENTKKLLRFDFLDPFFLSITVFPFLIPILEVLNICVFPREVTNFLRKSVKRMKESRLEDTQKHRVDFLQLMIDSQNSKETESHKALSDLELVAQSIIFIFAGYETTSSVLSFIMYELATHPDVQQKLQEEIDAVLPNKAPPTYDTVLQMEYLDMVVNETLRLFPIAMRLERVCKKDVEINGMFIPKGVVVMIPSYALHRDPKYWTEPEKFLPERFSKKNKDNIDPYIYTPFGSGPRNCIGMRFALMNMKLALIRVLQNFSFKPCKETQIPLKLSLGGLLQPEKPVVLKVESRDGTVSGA

Assay [13] is described as follows: Caspase-3/7 induction in HepG2 cells by small molecules, qHTS cell viability counter screen (AID 1346981). Also: series mostly up to about 92 µM; nearly all actives have a fitted effect of over 30% in size. In a few lines:
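Steps: seed 2,000 HepG2 cells per well; incubate 5 hr at 37 C; pin-add compounds in DMSO; incubate 16 hr; add CellTiter-Fluor; after 1 hr at 37 C and 5% CO2, read fluorescence.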

Assay [14] addresses Nuclear receptor subfamily 1 group I member 2 (Homo sapiens) (UniProt O75469). The experiment in a line: Human pregnane X receptor (PXR) small molecule agonists, qHTS assay (AID 1346982). Also: nearly all actives have a fitted effect of over 35% in size. In a few lines: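 Agonist mode qHTS: PXR-Luc HepG2 cells plated 5 hr before DMSO-dissolved compounds were pinned in, cultured 24 hr at 37 C, 5% CO2; ONE-Glo luminescence readout.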
For assay [15], the target named is Nuclear receptor subfamily 1 group I member 2 (Rattus norvegicus) (UniProt Q9R1A7). The experiment in a line: Rat pregnane X receptor (rPXR) activation by small molecules, qHTS assay (AID 1346983). Also: nearly all actives have a fitted effect of over 20% in size. The conditions noted are these: rPXR luciferase reporter cells, One-Glo luminescence, 24 h; max activation: stronger effect = higher value. In a few lines:
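Cell-based rPXR activation assay: rPXR cells, 2,000 per well, rested 5hr at 37 C, then exposed to compounds in DMSO for 24 hr at 37 C. Luciferase activity read by One-Glo luminescence after 30 min at room temperature.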

The target in assay [16] is Nuclear receptor subfamily 1 group I member 2 (Homo sapiens) (UniProt O75469). The experiment in a line: Human pregnane X receptor (PXR) activation by small molecules, qHTS assay (AID 1346985). Also: nearly all actives have a fitted effect of over 40% in size. In a few lines: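 DPX-2 cells (HepG2 co-transfected with a PXR response element and a CYP3A4-promoter luciferase construct) were seeded at 2,000 per well, rested 5 hr at 37C, then exposed to DMSO-dissolved compounds for 24 hr. Activation was read as luciferase luminescence.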
Nuclear receptor subfamily 1 group I member 2 (Homo sapiens), sequence (O75469 whole entry, looked up): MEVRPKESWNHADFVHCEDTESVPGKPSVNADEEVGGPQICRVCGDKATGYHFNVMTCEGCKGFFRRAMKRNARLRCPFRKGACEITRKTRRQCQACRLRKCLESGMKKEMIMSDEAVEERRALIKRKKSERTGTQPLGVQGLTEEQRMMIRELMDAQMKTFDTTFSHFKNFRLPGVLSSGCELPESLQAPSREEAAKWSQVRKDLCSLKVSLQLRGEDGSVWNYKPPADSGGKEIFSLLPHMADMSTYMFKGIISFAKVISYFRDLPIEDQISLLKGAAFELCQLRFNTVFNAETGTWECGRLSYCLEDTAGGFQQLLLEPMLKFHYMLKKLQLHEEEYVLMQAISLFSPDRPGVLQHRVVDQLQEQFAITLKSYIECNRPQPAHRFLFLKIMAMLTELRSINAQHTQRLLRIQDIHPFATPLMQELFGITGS

Assay [17] shares this target. The experiment in a line: CYP3A4 induction through human pregnane X receptor (PXR) by small molecules, qHTS assay (AID 1346984). Also: nearly all actives have a fitted effect of over 40% in size. In a few lines:
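Steps: seed DPX-2 cells, 5 hr at 37C; pin-transfer compounds; 24 hr at 37C; add Luciferin-IPA (3uM final), 3 hr at 37C; add One-Glo, 30 min RT; read luminescence.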

The target in assay [18] is Thyrotropin-releasing hormone receptor (Homo sapiens) (UniProt P34981). The experiment in a line: qHTS assay to identify small molecule antagonists of the thyrotropin-releasing hormone receptor (TRHR) signaling pathway (AID 1346877; active = well fitted inhibition curve with a large enough effect in the repeat runs, not every such curve was filed as active; also: series mostly up to about 51 µM). In a few lines: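 Cells (TRHR-HEK293) are plated and kept 18 h at 37 °C/5% CO2. A calcium-sensitive dye is added for 2 h, compound follows for 5 min at room temperature, and TRH is then given at 1 nM final.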
Thyrotropin-releasing hormone receptor (Homo sapiens), sequence (P34981 whole entry, looked up): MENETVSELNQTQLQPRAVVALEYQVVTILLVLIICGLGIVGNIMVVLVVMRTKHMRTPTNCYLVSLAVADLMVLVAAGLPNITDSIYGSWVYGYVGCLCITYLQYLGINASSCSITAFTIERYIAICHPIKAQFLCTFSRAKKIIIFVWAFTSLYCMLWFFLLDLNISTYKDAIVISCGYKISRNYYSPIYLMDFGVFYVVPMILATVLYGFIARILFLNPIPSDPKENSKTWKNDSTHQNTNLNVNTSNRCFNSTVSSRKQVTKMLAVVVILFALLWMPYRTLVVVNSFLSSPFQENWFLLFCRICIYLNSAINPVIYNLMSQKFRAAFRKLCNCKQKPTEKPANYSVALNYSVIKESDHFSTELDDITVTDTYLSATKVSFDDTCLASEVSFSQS

Assay [19] shares this target. The experiment in a line: qHTS assay to identify small molecule agonists of the thyrotropin-releasing hormone receptor (TRHR) signaling pathway (AID 1346891; calls by dose curve;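 also: HEK293 cells expressing TRHR with calcium dye readout; series mostly up to about 58 µM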). In a few lines: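 In 1536-format, 1500 TRHR-Hek293 cells per well grew 18 h, took up calcium dye for 2 h at 37 °C, received compound, and were read kinetically; 15-point titrations, triplicates.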
% is scaled to controls: 0 for no effect and ±100 for the full control effect.

Cytochrome P450 2C19 (Homo sapiens), sequence (P33261 whole entry, looked up): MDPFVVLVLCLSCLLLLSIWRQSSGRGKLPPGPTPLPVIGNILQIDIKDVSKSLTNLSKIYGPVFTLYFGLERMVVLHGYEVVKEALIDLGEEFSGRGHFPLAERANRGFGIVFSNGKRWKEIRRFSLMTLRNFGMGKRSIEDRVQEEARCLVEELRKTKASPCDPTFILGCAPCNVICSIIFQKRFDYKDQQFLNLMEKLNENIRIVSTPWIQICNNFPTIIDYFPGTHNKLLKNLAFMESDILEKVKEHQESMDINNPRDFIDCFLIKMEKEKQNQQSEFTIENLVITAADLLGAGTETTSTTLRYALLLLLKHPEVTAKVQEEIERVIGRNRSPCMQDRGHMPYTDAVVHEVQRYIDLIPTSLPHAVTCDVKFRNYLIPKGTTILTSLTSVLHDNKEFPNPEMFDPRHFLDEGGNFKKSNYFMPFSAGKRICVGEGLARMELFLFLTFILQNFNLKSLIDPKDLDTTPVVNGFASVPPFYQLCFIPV
Nuclear receptor subfamily 1 group I member 2 (Rattus norvegicus), sequence (Q9R1A7 whole entry, looked up): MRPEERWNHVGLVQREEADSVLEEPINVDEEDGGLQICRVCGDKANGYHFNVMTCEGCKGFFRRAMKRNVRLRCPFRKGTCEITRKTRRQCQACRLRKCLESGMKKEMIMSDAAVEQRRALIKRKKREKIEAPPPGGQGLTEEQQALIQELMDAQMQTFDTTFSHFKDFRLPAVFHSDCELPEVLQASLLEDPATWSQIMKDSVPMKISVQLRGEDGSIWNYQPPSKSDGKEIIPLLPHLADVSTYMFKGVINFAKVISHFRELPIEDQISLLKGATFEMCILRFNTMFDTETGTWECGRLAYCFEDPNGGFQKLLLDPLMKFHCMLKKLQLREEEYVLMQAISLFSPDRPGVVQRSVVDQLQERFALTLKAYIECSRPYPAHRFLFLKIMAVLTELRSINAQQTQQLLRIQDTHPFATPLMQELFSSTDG
Cytochrome P450 1A2 (Homo sapiens), sequence (P05177 whole entry, looked up): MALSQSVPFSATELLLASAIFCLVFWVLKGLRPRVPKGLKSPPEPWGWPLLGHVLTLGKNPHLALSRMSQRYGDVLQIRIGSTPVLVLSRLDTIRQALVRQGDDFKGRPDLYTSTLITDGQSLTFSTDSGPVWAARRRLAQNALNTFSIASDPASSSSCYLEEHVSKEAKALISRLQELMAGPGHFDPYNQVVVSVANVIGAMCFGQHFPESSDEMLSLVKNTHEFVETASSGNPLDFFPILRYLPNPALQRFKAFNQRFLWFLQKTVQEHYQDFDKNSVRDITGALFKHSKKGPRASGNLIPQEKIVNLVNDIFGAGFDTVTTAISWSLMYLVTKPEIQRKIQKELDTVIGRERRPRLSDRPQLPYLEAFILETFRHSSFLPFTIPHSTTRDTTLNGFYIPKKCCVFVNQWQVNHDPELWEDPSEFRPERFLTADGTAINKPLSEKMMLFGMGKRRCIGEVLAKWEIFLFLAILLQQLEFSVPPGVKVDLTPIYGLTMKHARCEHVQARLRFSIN
Cytochrome P450 2C9 (Homo sapiens), sequence (P11712 whole entry, looked up): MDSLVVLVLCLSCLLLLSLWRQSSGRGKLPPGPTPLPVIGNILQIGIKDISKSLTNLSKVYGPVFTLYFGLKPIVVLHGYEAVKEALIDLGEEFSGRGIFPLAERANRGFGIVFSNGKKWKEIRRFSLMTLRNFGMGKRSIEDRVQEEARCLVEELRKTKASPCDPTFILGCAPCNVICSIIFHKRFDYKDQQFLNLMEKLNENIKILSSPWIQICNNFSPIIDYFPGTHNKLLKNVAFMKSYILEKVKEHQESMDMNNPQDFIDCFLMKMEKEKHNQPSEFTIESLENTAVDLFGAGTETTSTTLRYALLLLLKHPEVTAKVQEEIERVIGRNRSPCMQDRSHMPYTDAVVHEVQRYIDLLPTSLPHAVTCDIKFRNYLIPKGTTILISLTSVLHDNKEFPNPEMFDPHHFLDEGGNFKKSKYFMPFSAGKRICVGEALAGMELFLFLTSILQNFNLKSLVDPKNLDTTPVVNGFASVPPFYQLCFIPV
Cytochrome P450 2D6 (Homo sapiens), sequence (P10635 whole entry, looked up): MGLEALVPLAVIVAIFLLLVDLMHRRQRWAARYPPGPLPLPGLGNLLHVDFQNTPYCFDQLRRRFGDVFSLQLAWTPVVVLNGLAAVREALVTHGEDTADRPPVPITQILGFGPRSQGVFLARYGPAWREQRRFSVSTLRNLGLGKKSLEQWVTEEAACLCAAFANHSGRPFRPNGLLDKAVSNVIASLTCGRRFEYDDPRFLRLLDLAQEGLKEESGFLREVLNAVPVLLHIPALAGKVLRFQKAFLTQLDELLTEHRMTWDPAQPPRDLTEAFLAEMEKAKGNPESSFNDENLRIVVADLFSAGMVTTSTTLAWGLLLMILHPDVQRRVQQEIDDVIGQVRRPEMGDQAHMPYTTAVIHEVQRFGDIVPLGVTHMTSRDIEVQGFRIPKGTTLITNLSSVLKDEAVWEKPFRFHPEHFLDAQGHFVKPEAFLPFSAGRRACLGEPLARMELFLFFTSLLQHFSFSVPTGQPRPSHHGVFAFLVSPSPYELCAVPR

On to `CCOC(=O)C(C)(C)C`, for which the outcome in assay [1], in assay [2], in [4] and in assay [6] was inactive. Moreover, the Potency result in assay [3], in [5], in [7], in assay [8], in [9] and in assay [10] was “inactive” throughout. In addition, the Potency entry in [11] and in assay [12] was “inactive” in each case.

For the molecule `CCCCCCCC/C=C\CCCCCCCC(=O)OC[C@@H](O)[C@H]1OC[C@H](O)[C@H]1O`, the result in assay [1], in assay [2], in [4] and in assay [6] was inactive. For the same molecule, the Potency result in [3], in assay [13], in assay [14], in [7], in assay [8] and in assay [10] was “inactive” throughout. Also, the Potency entry in assay [11] and in assay [12] was “inactive” each time. Also, the Potency in [9] is 31.7 µM (active).

Regarding `CC(=O)OC(C(=O)c1ccccc1)c1ccccc1` (stereo not drawn), the outcome in assay [1], in assay [2] and in assay [4] was inactive. Also, the Potency entry in assay [3], in assay [5], in [13], in assay [11] and in assay [12] was “inactive” in each case. The Potency was 35.7 µM (active) in [7], 8.98 µM (active) in assay [8] and 40.1 µM (active) in assay [10].

Consider `CO[Si](CCCS)(OC)OC`, for which the call in [1], in [2], in assay [4] and in assay [6] was inactive. The Potency result in [3], in assay [5], in [14], in assay [7], in [8] and in assay [9] was “inactive” each time. In addition, the Potency entry in assay [10] and in [11] was “inactive” throughout.

With `O=P(O)(O)OCC(O)CO` (stereo not drawn), the call in assay [1], in assay [2], in assay [4] and in [6] was inactive. Further, the Potency result in [3], in [13], in assay [14], in assay [7], in assay [8] and in [9] was “inactive” each time. Moreover, the Potency entry in assay [10], in assay [11] and in assay [12] was “inactive” throughout.

Regarding `NC(=O)C1(N2CCCCC2)CCN(CCCC(=O)c2ccc(F)cc2)CC1`, the call in assay [1], in assay [2], in assay [4] and in [6] was inactive. The Potency entry in [3], in assay [13], in assay [14], in assay [16], in assay [8] and in assay [10] was “inactive” each time. In [15], the max activation was 0.444%. In addition, the Potency in [7] was 4.9 µM (active).

On to `CC(=O)N(CC(O)CO)c1c(I)c(C(=O)NCC(O)CO)c(I)c(C(=O)NCC(O)CO)c1I` (stereo not drawn), for which the molecule was called inactive in [1], in assay [2], in assay [4], in assay [6] and in assay [17]. Further, the Potency entry in [3], in assay [13], in assay [14], in assay [16], in [7] and in [8] was “inactive” in each case. Moreover, the Potency entry in [10], in assay [11] and in [12] was “inactive” each time. Moreover, the max activation in [15] was -0.214%.

Take `Cc1oc(=O)oc1CN1CCN(c2cc3c(cc2F)c(=O)c(C(=O)O)c2n3C(C)S2)CC1` (stereo not drawn): the molecule was classed as inactive in [1], in assay [18], in [19], in assay [4], in [6] and in [17]. Moreover, the Potency result in assay [3], in assay [5], in assay [16], in assay [7], in assay [8] and in [9] was “inactive” each time. Further, the Potency result in [10] and in [11] was “inactive” throughout. Moreover, the max activation in assay [15] was -2.98%.
